Experimental data reported in ChEMBL document CHEMBL1961873, “Compounds: GSK PKIS; Assays: Nanosyn kinase panel” (2012).

Experiments:
[1] = biological target: Tyrosine-protein kinase receptor UFO (Homo sapiens) (UniProt P30530); conditions: at 1 µM
[2] = biological target: Tyrosine-protein kinase Blk (Homo sapiens) (UniProt P51451); conditions: at 0.1 µM
[3] = biological target: Tyrosine-protein kinase Blk (Homo sapiens) (UniProt P51451); conditions: at 1 µM
[4] = biological target: T1, Cytoplasmic tyrosine-protein kinase BMX (Homo sapiens) (UniProt P51813); conditions: at 0.1 µM
T1 sequence (whole entry): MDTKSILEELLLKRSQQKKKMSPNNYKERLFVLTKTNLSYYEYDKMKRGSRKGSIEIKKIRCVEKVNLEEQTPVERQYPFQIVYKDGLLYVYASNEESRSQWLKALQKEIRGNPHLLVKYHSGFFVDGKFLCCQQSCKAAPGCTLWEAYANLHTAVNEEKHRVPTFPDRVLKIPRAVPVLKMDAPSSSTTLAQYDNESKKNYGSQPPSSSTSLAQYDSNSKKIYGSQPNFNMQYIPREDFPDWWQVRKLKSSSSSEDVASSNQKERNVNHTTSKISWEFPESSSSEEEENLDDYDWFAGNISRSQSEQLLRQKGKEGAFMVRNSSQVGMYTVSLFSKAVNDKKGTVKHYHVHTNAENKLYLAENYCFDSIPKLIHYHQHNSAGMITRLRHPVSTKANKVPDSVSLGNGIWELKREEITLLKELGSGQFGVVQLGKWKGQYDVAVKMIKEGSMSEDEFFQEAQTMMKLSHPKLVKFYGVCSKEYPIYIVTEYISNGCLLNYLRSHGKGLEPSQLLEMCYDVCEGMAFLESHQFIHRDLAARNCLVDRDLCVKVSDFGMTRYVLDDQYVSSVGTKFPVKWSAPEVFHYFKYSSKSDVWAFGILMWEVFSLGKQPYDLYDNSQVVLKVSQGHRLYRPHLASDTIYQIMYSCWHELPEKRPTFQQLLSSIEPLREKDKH

[5] = biological target: T1, Cytoplasmic tyrosine-protein kinase BMX (Homo sapiens); conditions: at 1 µM
[6] = biological target: Protein-tyrosine kinase 6 (Homo sapiens) (UniProt Q13882); conditions: at 0.1 µM
[7] = biological target: Protein-tyrosine kinase 6 (Homo sapiens) (UniProt Q13882); conditions: at 1 µM
[8] = biological target: Tyrosine-protein kinase BTK (Homo sapiens) (UniProt Q06187); conditions: at 0.1 µM
[9] = biological target: Tyrosine-protein kinase BTK (Homo sapiens) (UniProt Q06187); conditions: at 1 µM
[10] = biological target: Tyrosine-protein kinase CSK (Homo sapiens) (UniProt P41240); conditions: at 0.1 µM
[11] = biological target: Tyrosine-protein kinase CSK (Homo sapiens) (UniProt P41240); conditions: at 1 µM
[12] = biological target: T2, Discoidin domain-containing receptor 2 (Homo sapiens) (UniProt Q16832); conditions: at 0.1 µM
T2 sequence (whole entry): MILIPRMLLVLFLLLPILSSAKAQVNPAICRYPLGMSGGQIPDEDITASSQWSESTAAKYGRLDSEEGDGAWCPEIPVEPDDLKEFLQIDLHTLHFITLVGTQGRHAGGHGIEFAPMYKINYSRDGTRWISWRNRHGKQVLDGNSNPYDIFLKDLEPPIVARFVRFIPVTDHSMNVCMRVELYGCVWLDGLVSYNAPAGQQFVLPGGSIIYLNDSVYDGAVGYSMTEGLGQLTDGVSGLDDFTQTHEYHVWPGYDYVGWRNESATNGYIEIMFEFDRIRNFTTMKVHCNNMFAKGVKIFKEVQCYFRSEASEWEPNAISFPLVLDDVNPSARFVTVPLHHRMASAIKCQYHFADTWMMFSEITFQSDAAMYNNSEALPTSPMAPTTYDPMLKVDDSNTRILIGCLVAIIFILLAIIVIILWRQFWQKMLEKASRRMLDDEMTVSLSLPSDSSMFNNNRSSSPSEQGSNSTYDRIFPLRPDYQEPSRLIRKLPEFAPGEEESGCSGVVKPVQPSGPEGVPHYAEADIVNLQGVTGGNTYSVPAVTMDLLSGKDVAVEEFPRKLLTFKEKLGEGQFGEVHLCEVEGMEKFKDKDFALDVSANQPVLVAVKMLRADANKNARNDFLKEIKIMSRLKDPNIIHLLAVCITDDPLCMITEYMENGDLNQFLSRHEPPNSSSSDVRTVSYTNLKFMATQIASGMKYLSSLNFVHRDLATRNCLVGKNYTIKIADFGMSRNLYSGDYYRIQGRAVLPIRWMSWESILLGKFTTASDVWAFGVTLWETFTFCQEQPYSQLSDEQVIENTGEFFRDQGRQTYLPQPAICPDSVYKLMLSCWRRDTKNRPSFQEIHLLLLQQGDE

[13] = biological target: T2, Discoidin domain-containing receptor 2 (Homo sapiens); conditions: at 1 µM
[14] = biological target: Epidermal growth factor receptor (Homo sapiens) (UniProt P00533); conditions: at 0.1 µM
[15] = biological target: Epidermal growth factor receptor (Homo sapiens) (UniProt P00533); conditions: at 1 µM
[16] = system: Epidermal growth factor receptor (Homo sapiens), P00533 [L858R]; conditions: at 0.1 µM
[17] = system: Epidermal growth factor receptor (Homo sapiens), P00533 [L858R]; conditions: at 1 µM
[18] = system: Epidermal growth factor receptor (Homo sapiens), P00533 [L861Q]; conditions: at 0.1 µM
[19] = system: Epidermal growth factor receptor (Homo sapiens), P00533 [L861Q]; conditions: at 1 µM
[20] = system: Epidermal growth factor receptor (Homo sapiens), P00533 [T790M]; conditions: at 0.1 µM
Chain of Epidermal growth factor receptor (Homo sapiens), P00533 [T790M] (P00533 whole entry T790M): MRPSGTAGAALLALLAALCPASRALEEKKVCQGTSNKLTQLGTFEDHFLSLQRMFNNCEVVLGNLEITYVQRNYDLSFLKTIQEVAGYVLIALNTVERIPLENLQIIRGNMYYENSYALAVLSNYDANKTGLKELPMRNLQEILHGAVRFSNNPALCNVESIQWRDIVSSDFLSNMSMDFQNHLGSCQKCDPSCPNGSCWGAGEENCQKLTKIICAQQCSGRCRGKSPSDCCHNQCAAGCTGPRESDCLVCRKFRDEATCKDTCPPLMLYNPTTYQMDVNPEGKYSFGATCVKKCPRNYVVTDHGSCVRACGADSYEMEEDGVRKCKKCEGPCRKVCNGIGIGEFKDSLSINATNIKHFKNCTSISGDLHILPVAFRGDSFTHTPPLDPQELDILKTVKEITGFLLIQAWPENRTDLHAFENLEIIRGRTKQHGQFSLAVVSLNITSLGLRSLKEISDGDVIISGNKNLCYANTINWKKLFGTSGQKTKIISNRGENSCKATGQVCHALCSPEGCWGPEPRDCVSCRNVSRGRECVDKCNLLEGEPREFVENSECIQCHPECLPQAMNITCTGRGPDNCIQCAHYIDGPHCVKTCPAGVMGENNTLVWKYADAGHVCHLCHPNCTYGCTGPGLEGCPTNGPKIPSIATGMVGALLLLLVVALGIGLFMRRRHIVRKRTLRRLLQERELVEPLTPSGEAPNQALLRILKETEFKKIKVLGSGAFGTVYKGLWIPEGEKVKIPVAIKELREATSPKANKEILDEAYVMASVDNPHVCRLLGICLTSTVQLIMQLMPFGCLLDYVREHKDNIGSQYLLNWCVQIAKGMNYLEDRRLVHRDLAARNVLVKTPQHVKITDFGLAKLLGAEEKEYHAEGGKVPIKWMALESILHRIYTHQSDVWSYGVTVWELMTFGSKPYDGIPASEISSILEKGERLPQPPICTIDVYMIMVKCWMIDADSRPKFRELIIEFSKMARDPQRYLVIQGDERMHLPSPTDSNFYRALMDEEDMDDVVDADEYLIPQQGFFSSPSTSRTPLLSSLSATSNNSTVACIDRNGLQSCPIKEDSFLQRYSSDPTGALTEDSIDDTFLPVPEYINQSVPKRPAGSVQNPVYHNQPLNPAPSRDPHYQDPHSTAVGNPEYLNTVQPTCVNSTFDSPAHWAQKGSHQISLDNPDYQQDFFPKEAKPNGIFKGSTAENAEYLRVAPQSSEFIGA

Chain of Epidermal growth factor receptor (Homo sapiens) (P00533 whole entry): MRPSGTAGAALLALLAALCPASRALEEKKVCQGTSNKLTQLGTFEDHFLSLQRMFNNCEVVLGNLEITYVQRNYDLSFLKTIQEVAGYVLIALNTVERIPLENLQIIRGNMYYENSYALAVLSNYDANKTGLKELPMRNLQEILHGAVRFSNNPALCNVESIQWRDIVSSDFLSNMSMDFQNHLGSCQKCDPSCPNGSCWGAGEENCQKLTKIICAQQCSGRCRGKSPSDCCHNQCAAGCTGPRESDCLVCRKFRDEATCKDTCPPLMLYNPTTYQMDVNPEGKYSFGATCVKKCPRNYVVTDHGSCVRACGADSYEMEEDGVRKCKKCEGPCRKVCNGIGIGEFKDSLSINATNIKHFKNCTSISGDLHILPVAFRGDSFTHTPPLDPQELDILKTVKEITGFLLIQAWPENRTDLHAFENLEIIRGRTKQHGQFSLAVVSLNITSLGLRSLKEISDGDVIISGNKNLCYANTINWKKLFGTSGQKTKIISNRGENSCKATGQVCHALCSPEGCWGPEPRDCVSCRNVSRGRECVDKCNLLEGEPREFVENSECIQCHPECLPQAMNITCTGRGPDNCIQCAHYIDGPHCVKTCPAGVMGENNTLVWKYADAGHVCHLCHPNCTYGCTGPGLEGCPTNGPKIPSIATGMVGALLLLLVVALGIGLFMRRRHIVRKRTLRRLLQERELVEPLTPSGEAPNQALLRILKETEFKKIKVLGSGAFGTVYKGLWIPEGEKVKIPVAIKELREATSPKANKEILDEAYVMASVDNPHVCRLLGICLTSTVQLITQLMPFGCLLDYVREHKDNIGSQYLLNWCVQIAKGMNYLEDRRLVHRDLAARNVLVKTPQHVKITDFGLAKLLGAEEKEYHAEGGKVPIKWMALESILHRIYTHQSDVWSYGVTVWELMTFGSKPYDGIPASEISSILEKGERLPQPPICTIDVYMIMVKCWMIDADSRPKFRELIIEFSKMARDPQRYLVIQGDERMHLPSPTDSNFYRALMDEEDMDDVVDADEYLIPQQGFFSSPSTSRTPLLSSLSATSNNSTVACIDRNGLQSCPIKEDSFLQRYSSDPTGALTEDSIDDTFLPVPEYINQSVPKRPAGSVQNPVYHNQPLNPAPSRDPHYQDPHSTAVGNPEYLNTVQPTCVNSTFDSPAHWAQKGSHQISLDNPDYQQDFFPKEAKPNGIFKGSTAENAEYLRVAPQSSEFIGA
Chain of Tyrosine-protein kinase CSK (Homo sapiens) (P41240 2-450 limits assumed): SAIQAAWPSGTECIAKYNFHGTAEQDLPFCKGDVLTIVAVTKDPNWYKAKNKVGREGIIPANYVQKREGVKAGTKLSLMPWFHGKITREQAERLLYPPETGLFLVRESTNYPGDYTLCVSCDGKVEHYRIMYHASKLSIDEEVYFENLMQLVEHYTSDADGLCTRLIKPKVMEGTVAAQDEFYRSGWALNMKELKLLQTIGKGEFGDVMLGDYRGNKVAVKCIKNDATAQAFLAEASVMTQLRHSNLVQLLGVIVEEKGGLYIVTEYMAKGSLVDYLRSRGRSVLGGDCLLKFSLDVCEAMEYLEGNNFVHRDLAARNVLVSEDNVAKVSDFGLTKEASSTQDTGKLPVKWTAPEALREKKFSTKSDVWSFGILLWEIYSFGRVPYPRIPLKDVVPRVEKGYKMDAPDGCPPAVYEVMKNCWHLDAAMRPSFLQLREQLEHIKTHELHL
Chain of Tyrosine-protein kinase BTK (Homo sapiens) (Q06187 whole entry): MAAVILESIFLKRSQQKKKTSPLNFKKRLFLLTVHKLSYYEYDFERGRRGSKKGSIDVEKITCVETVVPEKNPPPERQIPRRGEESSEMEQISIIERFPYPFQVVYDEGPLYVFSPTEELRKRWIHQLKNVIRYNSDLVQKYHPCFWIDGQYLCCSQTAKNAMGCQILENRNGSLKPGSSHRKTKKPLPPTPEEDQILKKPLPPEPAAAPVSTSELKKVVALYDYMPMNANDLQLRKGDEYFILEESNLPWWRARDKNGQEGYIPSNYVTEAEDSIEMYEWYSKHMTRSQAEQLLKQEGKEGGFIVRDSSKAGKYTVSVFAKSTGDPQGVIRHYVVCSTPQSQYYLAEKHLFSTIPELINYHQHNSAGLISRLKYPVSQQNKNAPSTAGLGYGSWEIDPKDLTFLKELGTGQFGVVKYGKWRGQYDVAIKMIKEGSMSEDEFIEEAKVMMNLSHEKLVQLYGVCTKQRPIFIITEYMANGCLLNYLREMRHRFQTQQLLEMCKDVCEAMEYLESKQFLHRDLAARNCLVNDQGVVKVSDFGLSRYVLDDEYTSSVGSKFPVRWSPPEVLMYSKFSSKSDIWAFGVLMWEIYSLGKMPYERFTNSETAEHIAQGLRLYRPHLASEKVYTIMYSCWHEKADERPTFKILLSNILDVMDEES
Chain of Protein-tyrosine kinase 6 (Homo sapiens) (Q13882 whole entry, looked up): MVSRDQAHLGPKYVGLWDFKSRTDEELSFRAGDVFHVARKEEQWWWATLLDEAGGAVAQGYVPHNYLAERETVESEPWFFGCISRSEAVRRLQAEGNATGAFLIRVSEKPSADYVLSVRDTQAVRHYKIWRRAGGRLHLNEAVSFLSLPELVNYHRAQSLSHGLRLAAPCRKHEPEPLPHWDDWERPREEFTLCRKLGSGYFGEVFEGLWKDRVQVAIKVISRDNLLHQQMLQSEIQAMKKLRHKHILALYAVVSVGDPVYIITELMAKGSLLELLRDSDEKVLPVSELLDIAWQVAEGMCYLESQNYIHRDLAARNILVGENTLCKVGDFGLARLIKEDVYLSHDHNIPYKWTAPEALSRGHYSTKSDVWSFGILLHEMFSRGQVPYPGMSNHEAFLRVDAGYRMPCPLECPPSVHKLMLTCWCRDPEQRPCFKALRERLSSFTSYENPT
Chain of Tyrosine-protein kinase Blk (Homo sapiens) (P51451 2-505 limits assumed): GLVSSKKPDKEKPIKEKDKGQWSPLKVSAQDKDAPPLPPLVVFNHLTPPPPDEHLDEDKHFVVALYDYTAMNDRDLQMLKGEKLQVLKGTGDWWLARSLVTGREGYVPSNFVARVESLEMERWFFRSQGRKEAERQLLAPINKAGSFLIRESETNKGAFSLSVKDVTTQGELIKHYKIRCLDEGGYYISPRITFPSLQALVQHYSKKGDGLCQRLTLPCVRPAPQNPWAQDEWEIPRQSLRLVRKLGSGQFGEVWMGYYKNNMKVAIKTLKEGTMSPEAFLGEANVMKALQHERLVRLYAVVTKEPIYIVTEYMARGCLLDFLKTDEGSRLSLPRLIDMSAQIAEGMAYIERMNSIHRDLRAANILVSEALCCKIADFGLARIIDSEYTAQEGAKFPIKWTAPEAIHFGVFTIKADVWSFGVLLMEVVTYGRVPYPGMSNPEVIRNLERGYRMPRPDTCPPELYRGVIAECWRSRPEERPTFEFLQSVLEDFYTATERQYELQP

CCn1cc(-c2ccnc3[nH]ccc23)c(-c2cccc(NC(=O)Nc3ccc(OCc4ccccc4)cc3)c2)n1
inhibition [1]: 0.9%
inhibition [2]: 2.54%
inhibition [3]: 18.7%
inhibition [4]: 1.09%
inhibition [5]: -0.27%
inhibition [6]: 3.04%
inhibition [7]: 16.2%
inhibition [8]: 0.34%
inhibition [9]: 3.3%
inhibition [10]: -0.47%
inhibition [11]: 2.9%
inhibition [12]: 2.59%
inhibition [13]: 21%
inhibition [14]: -1.36%
inhibition [15]: 2.86%
inhibition [16]: -3.83%
inhibition [17]: -3.23%
inhibition [18]: -1.65%
inhibition [19]: 2.37%
inhibition [20]: -1.87%

COc1ccc2[nH]c3c4[nH]c5ccc(OC)cc5c4c4c(c3c2c1)C(=O)NC4=O
inhibition [1]: 40%
inhibition [2]: 6.14%
inhibition [3]: 36.5%
inhibition [4]: -2.69%
inhibition [5]: 16.6%
inhibition [6]: 6.37%
inhibition [7]: 19.6%
inhibition [8]: 0.07%
inhibition [9]: 8.32%
inhibition [10]: 4.3%
inhibition [11]: 9.75%
inhibition [12]: 2.8%
inhibition [13]: 16.8%
inhibition [14]: 2.87%
inhibition [15]: 23.3%
inhibition [16]: 18.2%
inhibition [17]: 64.8%
inhibition [18]: 7.22%
inhibition [19]: 21.2%
inhibition [20]: 3.67%

Cc1ccc2c(-c3ccnc(Nc4ccccc4)n3)c(-c3ccc(F)cc3)nn2n1
inhibition [1]: -3.51%
inhibition [2]: 6.22%
inhibition [3]: 49%
inhibition [4]: 3.36%
inhibition [5]: 42.7%
inhibition [6]: 15.2%
inhibition [7]: 63.4%
inhibition [8]: 2.84%
inhibition [9]: 6.06%
inhibition [10]: 3.99%
inhibition [11]: 14.5%
inhibition [12]: 31.2%
inhibition [13]: 83.3%
inhibition [14]: 47.1%
inhibition [15]: 78.4%
inhibition [16]: 85.8%
inhibition [17]: 97.4%
inhibition [18]: 51.8%
inhibition [19]: 87.8%
inhibition [20]: 8.63%

O=S(=O)(CCNCc1ccc(-c2ccc3ncnc(Nc4ccc(OCc5cccc(F)c5)c(Cl)c4)c3c2)o1)c1ccccc1
inhibition [1]: -5.93%
inhibition [2]: 2.67%
inhibition [3]: 6.67%
inhibition [4]: 5.7%
inhibition [5]: 6.77%
inhibition [6]: 6.2%
inhibition [7]: 6.15%
inhibition [8]: -0.83%
inhibition [9]: 1.59%
inhibition [10]: 7.31%
inhibition [11]: 6.6%
inhibition [12]: 5.04%
inhibition [13]: 6.18%
inhibition [14]: 65.3%
inhibition [15]: 83.3%
inhibition [16]: 32.6%
inhibition [17]: 79.5%
inhibition [18]: 39.2%
inhibition [19]: 78.2%
inhibition [20]: 2.92%

CCn1c(-c2nonc2N)nc2ccccc21
inhibition [1]: 0.96%
inhibition [2]: 1.38%
inhibition [3]: 3.02%
inhibition [4]: -0.5%
inhibition [5]: 3.8%
inhibition [6]: 4.51%
inhibition [7]: 3.44%
inhibition [8]: 1.6%
inhibition [9]: 2.63%
inhibition [10]: 2.25%
inhibition [11]: -0.41%
inhibition [12]: 1.73%
inhibition [13]: 2.19%
inhibition [14]: 2.08%
inhibition [15]: 1.93%
inhibition [16]: 3.02%
inhibition [17]: 0.86%
inhibition [18]: 1.96%
inhibition [19]: 0.53%
inhibition [20]: -0.1%

COc1ccc(-c2cc3c(N)ncnc3o2)cc1
inhibition [1]: 2.96%
inhibition [2]: 0.55%
inhibition [3]: 4.67%
inhibition [4]: -2.47%
inhibition [5]: 2.73%
inhibition [6]: 0.01%
inhibition [7]: 2.82%
inhibition [8]: -0.13%
inhibition [9]: -0.38%
inhibition [10]: -1.51%
inhibition [11]: -0.98%
inhibition [12]: -0.42%
inhibition [13]: 0.02%
inhibition [14]: 0.82%
inhibition [15]: 2%
inhibition [16]: 0.82%
inhibition [17]: -0.02%
inhibition [18]: -0.61%
inhibition [19]: -1.15%
inhibition [20]: -2.23%

Cc1ccc(O)cc1Nc1ccnc2cc(-c3ccccn3)ccc12
inhibition [1]: -6.05%
inhibition [2]: 12.5%
inhibition [3]: 61.8%
inhibition [4]: 19.8%
inhibition [5]: 69.2%
inhibition [6]: 52.5%
inhibition [7]: 96.9%
inhibition [8]: 4.79%
inhibition [9]: 34.5%
inhibition [10]: 14.5%
inhibition [11]: 57.1%
inhibition [12]: 20.3%
inhibition [13]: 74%
inhibition [14]: 57.7%
inhibition [15]: 91.9%
inhibition [16]: 88.8%
inhibition [17]: 97.8%
inhibition [18]: 59.8%
inhibition [19]: 91.9%
inhibition [20]: 5.49%

CNC(=O)c1cc(-c2ccc(F)cc2)cc(-c2ccc(S(=O)(=O)N3CCCC3)cc2)c1N
inhibition [1]: -4.04%
inhibition [2]: 2.16%
inhibition [3]: 2.11%
inhibition [4]: 2.06%
inhibition [5]: 2.39%
inhibition [6]: 1.87%
inhibition [7]: 1.57%
inhibition [8]: -1.58%
inhibition [9]: -0.59%
inhibition [10]: -0.99%
inhibition [11]: 2.28%
inhibition [12]: 1.09%
inhibition [13]: 1.38%
inhibition [14]: 5.94%
inhibition [15]: 6.92%
inhibition [16]: 0.45%
inhibition [17]: 5.35%
inhibition [18]: 2.56%
inhibition [19]: 4.86%
inhibition [20]: 0.67%

CC(C)(CO)CNC(=O)c1ccc2c(c1)/C(=N/Nc1ccc(S(N)(=O)=O)cc1)C(=O)N2
inhibition [1]: 6.57%
inhibition [2]: -0.9%
inhibition [3]: 10.8%
inhibition [4]: -1.83%
inhibition [5]: 0.67%
inhibition [6]: -2.27%
inhibition [7]: -0.34%
inhibition [8]: 0.27%
inhibition [9]: -2.23%
inhibition [10]: 0.77%
inhibition [11]: -0.3%
inhibition [12]: -1.82%
inhibition [13]: 3.39%
inhibition [14]: 5.33%
inhibition [15]: 5.03%
inhibition [16]: -3.09%
inhibition [17]: -0.53%
inhibition [18]: -0.63%
inhibition [19]: -0.88%
inhibition [20]: -1.56%

NS(=O)(=O)c1ccc(N/N=C2\C(=O)Nc3ccc4ncccc4c32)cc1
inhibition [1]: 36.8%
inhibition [2]: 8.45%
inhibition [3]: 60%
inhibition [4]: 6.88%
inhibition [5]: 25.3%
inhibition [6]: 5.86%
inhibition [7]: 31.9%
inhibition [8]: 1.8%
inhibition [9]: 13%
inhibition [10]: 1.66%
inhibition [11]: 9.03%
inhibition [12]: 0.92%
inhibition [13]: 6.09%
inhibition [14]: 0.87%
inhibition [15]: 6.7%
inhibition [16]: 1.35%
inhibition [17]: 2.75%
inhibition [18]: 1.5%
inhibition [19]: -1.33%
inhibition [20]: 1.15%

FC(F)(F)c1cccc(-c2nn3ncccc3c2-c2ccnc(Nc3ccc4c(c3)OCCO4)n2)c1
inhibition [1]: -1.04%
inhibition [2]: 4.81%
inhibition [3]: 45.5%
inhibition [4]: 7.84%
inhibition [5]: 29.9%
inhibition [6]: 4.61%
inhibition [7]: 28.5%
inhibition [8]: -0.12%
inhibition [9]: 2.88%
inhibition [10]: 5.73%
inhibition [11]: 4.25%
inhibition [12]: 1.27%
inhibition [13]: 16.5%
inhibition [14]: 5.52%
inhibition [15]: 45.3%
inhibition [16]: 5.51%
inhibition [17]: 55.7%
inhibition [18]: 8.83%
inhibition [19]: 33.4%
inhibition [20]: 2.2%

COC(=O)Nc1nc2ccc(S(=O)(=O)c3ccc(NC(=O)Nc4cc(C(F)(F)F)ccc4F)cc3)cc2[nH]1
inhibition [1]: -1.71%
inhibition [2]: 1.71%
inhibition [3]: 3.18%
inhibition [4]: 6.6%
inhibition [5]: 5.12%
inhibition [6]: 2.94%
inhibition [7]: 2.51%
inhibition [8]: 1.86%
inhibition [9]: 0.94%
inhibition [10]: 2.8%
inhibition [11]: -1.83%
inhibition [12]: 10.3%
inhibition [13]: 62.7%
inhibition [14]: 0.69%
inhibition [15]: 7.04%
inhibition [16]: -0.69%
inhibition [17]: 1.58%
inhibition [18]: 0.81%
inhibition [19]: 2.11%
inhibition [20]: 2.47%

Clc1ccc(-c2nn3ncccc3c2-c2ccnc(Nc3ccccc3)n2)cc1
inhibition [1]: -0.77%
inhibition [2]: 3.97%
inhibition [3]: 15%
inhibition [4]: -0.61%
inhibition [5]: 13.9%
inhibition [6]: 7.5%
inhibition [7]: 40.2%
inhibition [8]: 0.8%
inhibition [9]: 2.63%
inhibition [10]: 0.47%
inhibition [11]: 5.89%
inhibition [12]: 3%
inhibition [13]: 76.7%
inhibition [14]: 13.2%
inhibition [15]: 61.7%
inhibition [16]: 43.5%
inhibition [17]: 87.6%
inhibition [18]: 12%
inhibition [19]: 58.5%
inhibition [20]: 1.98%
